In PubChem BioAssay (NCI):
This is part of a sample that, as a whole, favours compounds with a hit. Of some 79,000 tested, about 15% had one in any assay. A number with no mark means an inactive call. Active and inactive are the calls of the source. No stated cut-off is given here; in the data, active means growth inhibition above about 70%; inactive means the rest.

Tests used:
[1] = NCI Yeast Anticancer Drug Screen. Data for the rad50 strain (AID 155);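 further: 0% = growth of vehicle-only cultures of the same strain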; settings: S. cerevisiae rad50 strain growth inhibition, stronger effect = higher value
Method in brief: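 Relative growth inhibition (compound vs vehicle) was measured in yeast with a defined repair-gene alteration.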

[2] = NCI Yeast Anticancer Drug Screen. Data for the mec2-1 strain (AID 157); settings: S. cerevisiae mec2-1 strain, stronger effect = higher value
Method in brief: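 Compounds were applied to mec2-1 yeast cells. Their growth was then compared with that of vehicle-treated cultures to give growth inhibition.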

[3] = NCI Yeast Anticancer Drug Screen. Data for the sgs1 mgt1 strain (AID 161);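 further: 0% = growth of cultures given vehicle only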; settings: S. cerevisiae sgs1 mgt1 strain, stronger effect = higher value
Method in brief: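 Compounds are added to genetically altered yeast, and growth is compared with cultures given vehicle alone to give percent inhibition.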

[4] = NCI Yeast Anticancer Drug Screen. Data for the cln2 rad14 strain (AID 165);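 further: 0% = growth equal to vehicle treated cultures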; settings: S. cerevisiae cln2 rad14 strain, stronger effect = higher value
Method in brief: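 Strain: cln2 rad14 yeast, altered in cell cycle control and DNA damage repair. Read-out: growth inhibition vs vehicle.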

[5] = NCI Yeast Anticancer Drug Screen. Data for the bub3 strain (AID 167); settings: S. cerevisiae bub3 mutant strain, stronger effect = higher value
Method in brief: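 Screening used yeast with an engineered genetic alteration affecting cell cycle control. Compound-exposed cultures were compared with vehicle cultures, and reduced growth was taken as inhibition.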

[6] = NCI Yeast Anticancer Drug Screen. Data for the mlh1 rad18 strain (AID 175); settings: S. cerevisiae mlh1 rad18 strain growth inhibition, stronger effect = higher value
Method in brief: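 A repair-deficient yeast strain is exposed to test compound, and growth is scored relative to vehicle-treated controls.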

[7] = at 5.0 µM (retest, dose inferred, filed as 0.5)
[8] = at 50.0 µM (retest, dose inferred, filed as 5.0)

Structure (SMILES) | growth inhibition [1, 7] | growth inhibition [1, 8] | growth inhibition ([1]; at 50.0 µM) | growth inhibition [2, 7] | growth inhibition [2, 8] | growth inhibition ([2]; at 50.0 µM) | growth inhibition [3, 7] | growth inhibition [3, 8] | growth inhibition ([3]; at 50.0 µM) | growth inhibition [4, 7] | growth inhibition [4, 8] | growth inhibition ([4]; at 50.0 µM) | growth inhibition [5, 7] | growth inhibition [5, 8] | growth inhibition ([5]; at 50.0 µM) | growth inhibition [6, 7] | growth inhibition [6, 8] | growth inhibition ([6]; at 50.0 µM)
CC(=O)OCc1c2ccccc2c(C)c2c1cc(F)c1ccccc12 | 35% | 87% (active) | 98.2% (active) | 25% | 89% (active) | 98.8% (active) | 52% | 90% (active) | 98.1% (active) | 14% | 85% (active) | 98.2% (active) | 15% | 86% (active) | 98.5% (active) | 40% | 88% (active) | 98.2% (active)
COC12C(COC(N)=O)C3=C(C(=O)C(C)=C(N)C3=O)N1CC1C2N1C(=O)c1ccc(Cl)cc1 (stereo not given) | 12% | 57% | 43.3% | 15% | 75% (active) | 50.1% | 20% | 81% (active) | 65.5% | 3% | 72% (active) | 46.4% | 3% | 50% | 43.4% | 25% | 86% (active) | 71.1% (active)
CS(=O)(=O)OCCN(CCOS(C)(=O)=O)c1ccc(N=Nc2ccccc2)cc1 | 32% | 82% (active) | 57.7% | 15% | 73% (active) | 45% | 52% | 88% (active) | 46% | 45% | 96% (active) | 49.8% | 56% | 84% (active) | 39.5% | 22% | 69% | 76.8% (active)
O=C(SCCCc1ccccc1)c1cc([N+](=O)[O-])cc([N+](=O)[O-])c1 | 98% (active) | 87% (active) | 75.7% (active) | 100% (active) | 98% (active) | 66.3% | 99% (active) | 94% (active) | 85.8% (active) | 94% (active) | 89% (active) | 78.6% (active) | 98% (active) | 98% (active) | 66% | 98% (active) | 94% (active) | 76.6% (active)
CSC(=Nc1ccccc1)/N=C(\SCc1ccccc1)N(C)C | 45% | 98% (active) | 99.3% (active) | 26% | 45% | 99.7% (active) | 27% | 99% (active) | 99.2% (active) | 13% | 99% (active) | 98.8% (active) | -30% | 99% (active) | 99.5% (active) | 44% | 99% (active) | 99.3% (active)
CCCCCCCCCCOC1C(C(O)CNCCCN(C)C)OC2OC3(CCCCC3)OC21 (stereo not given) | 1% | 97% (active) | 91.9% (active) | -27% | 98% (active) | 93.2% (active) | 7% | 98% (active) | 91% (active) | 21% | 97% (active) | 90.3% (active) | -24% | 98% (active) | 89% (active) | 5% | 97% (active) | 90.2% (active)
ClCCOCCOc1c(Cl)cc(Cl)c(Cl)c1Cl | 6% | 12% | 58.4% | 0% | 13% | 27.6% | 9% | 58% | 43.5% | 4% | -11% | -26.7% | 3% | 14% | 59.6% | 9% | 26% | 71% (active)
S=C(N/N=C(/c1ccccc1)c1ccccn1)N1CCCCC1 | 58% | 98% (active) | 80.2% (active) | 27% | 98% (active) | 86.3% (active) | 66% | 98% (active) | 88.2% (active) | 30% | 97% (active) | 89% (active) | 54% | 97% (active) | 90.2% (active) | 83% (active) | 98% (active) | 90.8% (active)
OCC(O)C(O)C(O)C(O)c1cnn(-c2ccccc2)n1 (stereo not given) | 3% | -4% | 10.8% | -8% | -24% | 3.45% | 3% | -5% | 15.2% | -4% | -2% | 14.2% | -3% | 2% | -1.3% | -7% | -2% | 18.9%
O/N=C1/CCCC/C1=C/c1ccc(Cl)cc1 | -152% | -124% | 82.7% (active) | -48% | -53% | 53.4% | -63% | -23% | 74% (active) | -57% | -62% | 64.8% | -66% | -78% | 65.5% | -144% | -111% | 80% (active)
